Screens deposited in PubChem BioAssay by National Center for Advancing Translational Sciences (NCATS).
ATXN2 expr inh – ATXN2 expression inhibition; 360,000 tested, 0.72% active; HEK-293 ATXN2-luciferase reporter, luminescence, 24 h; AID 1745845; Potency, µM (series often up to 57 µM), inactives show top-dose activity change, negative = inhibition, most hits filed as inhibitors; further: potency means the concentration at half of the fitted maximal effect; on the % scale 0 is the no-effect control and ±100 the full control effect; nearly all actives have a fitted effect of over 55% in size
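ATXN2-luciferase reporter cells (luciferase flanked by upstream and downstream ATXN2 gene portions) were treated 24 h at 37 °C with compounds at up to 57 uM. SteadyGlo luminescence gave expression; GF-AFC fluorescence gave viability.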
TGFb inhibitor – inhibitors of TGF-b signaling; 410,000 tested, 1.2% active; HepG2 CAGA-GFP TGF-b/SMAD3 reporter, GFP fluorescence, 18 h; TGF-beta stimulated, 500 pg/mL final; Potency, µM (series often up to 46.1 µM), inactives show top-dose activity, negative = inhibition, hits mostly inhibitors; further: potency means the concentration at half of the fitted maximal effect; on the % scale 0 is the no-effect control and ±100 the full control effect; nearly all actives have a fitted effect of over 65% in size
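Using HEPG2 CAGA-GFP reporter cells at 1000 cells/well, we pinned test compounds, stimulated with recombinant TGF-beta (500 pg/mL final) and measured total well GFP after 18 h.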
HepG2 viability – HepG2 cytotoxicity, counter-screen for TGF-b inhibitors | Potency, µM (doses to about 46.1 µM), for the others: at the top dose activity change, negative = cytotoxicity, usual class: cytotoxic | 410,000 tested, 0.76% active | AID 588856 | HepG2 CAGA-GFP viability, ATP luminescence, 18 h; further: potency means the concentration at half of the fitted maximal effect
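HepG2 CAGA-GFP cells (1000/well, DMEM with 1% FBS) received compound, then TGF-beta at 500 pg/mL final, and were incubated 18 hours at 37 degrees C. Viability was read by CellTiter-Glo luminescence. Media-only wells were set as complete cell-killing and DMSO as no toxicity.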
DRD3 agonist – agonists of human D3 dopamine receptor | P35462 | D3R DiscoveRx beta-arrestin cells, luminescence, 90 min | max activation, % | 410,000 tested, 0.58% active | AID 652048; in the data active means max activation above about 30%; further: 0% is about no effect
Target sequence (P35462 whole entry, looked up): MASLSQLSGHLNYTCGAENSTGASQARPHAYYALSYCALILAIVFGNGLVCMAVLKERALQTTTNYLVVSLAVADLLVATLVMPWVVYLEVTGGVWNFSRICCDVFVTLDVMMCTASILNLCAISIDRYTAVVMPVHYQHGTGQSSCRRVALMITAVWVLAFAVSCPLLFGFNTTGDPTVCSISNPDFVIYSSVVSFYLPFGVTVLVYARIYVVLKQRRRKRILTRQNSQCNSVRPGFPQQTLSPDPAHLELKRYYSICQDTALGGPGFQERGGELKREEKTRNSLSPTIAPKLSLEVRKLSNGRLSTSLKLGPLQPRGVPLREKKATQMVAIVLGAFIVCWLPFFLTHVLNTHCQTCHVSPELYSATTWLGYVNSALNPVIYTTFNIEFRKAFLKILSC
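Agonist-mode cell screen: cells plated at 1500/well and incubated overnight at 37 °C, then exposed to library compounds for 90 min at 37 °C. Detection reagent was added for 30–60 min at room temperature, and luminescence was read.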
ATXN viability – viability counter-screen for ATXN expression inhibitors; S2 cells (HEK-293 line with an ATXN2-luciferase reporter) viability, CellTiter-Fluor protease fluorescence, 24 h; Potency, µM (series often up to 56.7 µM), most hits filed as cytotoxic; 400,000 tested, 0.49% active; further: potency means the concentration at half of the fitted maximal effect; nearly all actives have a fitted effect of over 40% in size
D3 antag – blocks the human D3 dopamine receptor. P35462. D3R cells, DiscoveRx beta-arrestin luminescence, antagonist mode; stronger effect = lower value. max response, negative = inhibition, %. 360,000 tested, 2.5% active. AID 652054; in the data active means max response below about -50%; inconclusive means no clear call, values can overlap the other calls; further: on the % scale 0 is the no-effect control and ±100 the full control effect
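Cells expressing the human receptor were seeded at 1500 cells/well, incubated overnight at 37 degrees C in 5% CO2, then exposed to library compounds with dopamine controls for 90 minutes at 37 degrees C before luminescent detection.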
* marks the source's active call; other numbers are inactive results; i = inactive; ? = inconclusive; / = not tested or not shown. Most compounds without a hit are left out; they make up all but 4.8% or so of the library. Unless noted, the call rests on the fitted dose curve; in most records, active means well fitted curve in the direction sought with a large enough effect; inconclusive means small, poorly fitted or top-dose-only effect, or another doubt; inactive means no such curve, though single readings can be large; an effect the other way counts as inactive or inconclusive.

SMILES | ATXN2 expr inh | TGFb inhibitor | HepG2 viability | DRD3 agonist | ATXN viability | D3 antag
O=S(=O)(/N=C(/Nc1cc(N2CCOCC2)ncn1)c1ccccc1)c1ccccc1 | 8.4% | -8.0% | 3.1% | 4.9 | i | 2.1
COc1ccc(Br)cc1S(=O)(=O)NCCCN1CCOCC1 | / | 5.2% | -19.7% | -12.9 | i | -89.7*
CC(C)C(=O)Nc1cccc(C(F)(F)F)c1 | 10.7% | / | / | / | i | /
c1ccc(OCCCc2nc(-c3ccncc3)no2)cc1 | -8.4% | -6.1% | -12.9% | 2.4 | i | -52.2*
COc1ccc(Cn2c(-c3ccc(C)cc3)c[n+]3ccccc23)cc1 | 16.8µM* | ? | -28.1% | 1.8 | ? | 1.6
COc1cc(/C=C/C(=O)O)ccc1O | -1.3% | -3.1% | -5.4% | 5.7 | i | 13.1
CC(=O)NC(NC(=S)Nc1ccccc1Br)C(Cl)(Cl)Cl (configuration not stated) | -2.5% | -1.5% | -1.0% | -1.2 | i | -0.1
C[C@H](CO)N1C[C@H](C)[C@@H](CN(C)Cc2ccc3c(c2)OCCN3C)OCc2cnnn2CCCC1=O | -2.3% | -1.9% | -0.7% | -5.3 | i | -87.6*
Cc1cccc(N2C(S)=C(C#N)C(=O)NC2c2cccs2)c1 (configuration not stated) | -1.4% | -1.0% | -25.1% | -4.2 | ? | -19.0
CCCCc1ccc(-n2nc3ccc(NC(=O)c4cc5ccccc5o4)cc3n2)cc1 | ? | ? | -97.8% | -28.0 | 22.4µM* | /
CN(C)c1ccc(CNC(=O)c2cccc(NC(=O)N3CCSc4ncccc43)c2)cc1 | / | -8.4% | -7.9% | 6.5 | / | /
COc1cccc(NC(=O)[C@H](Cc2ccccc2)NC(=O)[C@@H]2Cc3ccccc3CN2)c1 | 8.4% | -9.7% | -1.8% | -4.7 | i | -0.9
CCOc1ccc(N2C(=O)CC(N(CCc3ccc(S(N)(=O)=O)cc3)C(C)=O)C2=O)cc1 (configuration not stated) | -1.9% | 0.6% | 2.0% | -1.7 | i | 0.8
COC(=O)[C@H]1[C@@H](C)N(Cc2ccccc2)C(=O)N[C@H]1c1ccccc1 | -2.0% | -1.1% | -6.5% | 2.9 | i | -54.8*
COc1cccc(NC(=O)COC(=O)c2c3c(nc4ccccc24)CCC(C)C3)c1 (configuration not stated) | ? | ? | -54.7% | 52.8* | ? | 33.2
CCc1ccccc1N(C)C(=O)c1cn(CC(C)C)c(=O)c2cc(OC)c(OC)cc12 | -38.7% | ? | -29.4% | 7.1 | ? | /
CCCCN1/C(=C/c2ccc3ccccc3[n+]2CC)Sc2ccccc21 | ? | 66.8% | -29.8% | 5.6 | 15.8µM* | 13.3
COc1ccc(OC)c(S(=O)(=O)NCCc2csc3nc(-c4ccccc4)nn23)c1 | / | -23.5% | -20.0% | 2.4 | / | /
COc1ccc2[nH]c(C(=O)NCCN3CCCCC3)cc2c1 | -5.3% | -8.5% | 7.94µM* | -15.7 | i | -25.4
NC(=O)SCC(=O)Nc1ccc(Cl)c(Cl)c1 | ? | 12.6µM* | -61.2% | 0.6 | i | 0.0
CC(=O)/C(N=Nc1ccc(SC(F)F)cc1)=C(\C)O | 7.7% | -6.1% | -23.2% | 0.5 | i | -58.7*
CC(C)c1ccccc1OCCCCCN1CCOCC1 | -25.5% | 1.6% | -16.4% | -15.3 | i | -53.7*
COc1ccc(CC2(CO)CCN(Cc3ccc(OC(F)(F)F)cc3)CC2)cc1 | ? | 14.1µM* | 20µM* | -18.6 | ? | -20.1
COc1cc2c(cc1NC(=O)C(C)N1CCN(S(=O)(=O)c3ccc(C)c(C)c3)CC1)oc1ccccc12 (configuration not stated) | 30.1% | 17.4% | -15.5% | 31.4* | i | -20.9
CC(C)Cn1c(SCC(=O)c2c(N)n(C)c(=O)n(C)c2=O)nc2ccccc21 | 8.9% | -0.3% | -4.4% | 0.3 | i | 0.0
SMILES | ATXN2 expr inh | TGFb inhibitor | HepG2 viability | DRD3 agonist | ATXN viability | D3 antag
CCOC(=O)C1CCN(c2ccccc2CN2CCN(c3ccccc3OCC)CC2)CC1 | 4.1% | 7.1% | 8.0% | -10.7 | i | -75.0*
CCCCNc1c(-c2ccccn2)nc2nc(C)cc(C)n12 | -11.1% | / | / | 2.5 | ? | 26.0
CC[C@@]1(C(=O)OC)N[C@H](CN(C)S(=O)(=O)c2ccccc2)[C@@H]2C(=O)N(C)C(=O)[C@@H]21 | 2.1% | 10.1% | 8.9% | 34.1* | i | 12.3
Cc1ccc(OCC(O)CN2CCC(Cc3ccccc3)CC2)c(C)c1 (configuration not stated) | ? | ? | -48.5% | -8.3 | i | -56.5*
CN1/C(=C\P(=O)(N(C)C)N(C)C)C(C)(C)c2ccccc21 | ? | ? | -33.3% | 30.7* | i | 27.7
CC(C)n1cnc2c(N(C)c3ccccc3)nc(N(CCN(C)C)Cc3ccccc3)nc21 | ? | ? | -25.8% | -43.8 | ? | -69.8*
Cc1ccc2nc(-c3cc(NC(=O)/C=C/c4ccccc4)ccc3Cl)oc2c1 | 14.8% | 2.9% | -14.7% | -9.8 | i | /
CN(Cc1ccccc1)c1ccc(-c2nc(-c3cccnc3)no2)cc1[N+](=O)[O-] | 7.0% | -25.7% | 7.3% | -7.1 | i | /
OC(c1cc(F)cc(Cl)c1)c1ncc(-c2ccc3ccccc3c2)[nH]1 (configuration not stated) | -36.2% | 17.8µM* | -106.2% | -9.4 | ? | 0.0
CN1C(=O)NC2(O)C(=O)c3ccccc3C12O (configuration not stated) | -20.4% | -4.4% | 10µM* | 8.6 | i | -60.0*
CC(=O)Nc1ccc(-c2ccnc3c2CC(C)(C(=O)Nc2ccccc2)O3)cc1 (configuration not stated) | -20.2% | 6.4% | -2.4% | 1.9 | i | -23.2
COc1cccc(/C=N/NC(=S)NC2CC3CC2C2C=CCC32)c1O (configuration not stated) | -22.2% | -4.2% | -18.7% | 15.2 | i | -24.7
O=C(CNC(=S)N(Cc1ccccc1)Cc1ccccc1F)NCc1ccccc1 | -29.1% | ? | -20.9% | -11.4 | ? | -4.1
Cc1ccc(C)c(OCCn2c(C3CC(=O)N(Cc4ccc(F)cc4)C3)nc3ccccc32)c1 (configuration not stated) | ? | 12.6µM* | -103.6% | -15.3 | / | /
CCCC(=O)NC(c1ccc(N(C)C)cc1)c1ccc2cccnc2c1O (configuration not stated) | ? | 2.51µM* | -52.0% | 17.6 | i | -23.6
Cc1ccc(-n2nc(C(=O)Nc3cccc(C#N)c3)c3c4ccccc4n(C)c3c2=O)cc1 | -0.2% | -8.1% | 8.6% | -24.9 | i | /
COc1cccc(-c2nc(-c3ccccn3)no2)c1 | ? | 5.5% | 10µM* | -3.1 | i | 2.0
Brc1cccc(CNCCCN2CCOCC2)c1 | -6.5% | -12.1% | -0.8% | -12.8 | i | ?
COc1cc(NC(=O)CCN2CCN(Cc3ccccc3)CC2)cc(OC)c1 | -0.9% | 0.0% | 2.5% | -2.1 | i | -54.4*
